Source: the supplement of paper PMC10037445
The full ranking holds about 2,900 compounds; the median of “NF-kB SEAP reporter activity, fold change vs agonist alone” is about 0.99, and the highest 2% start at about 2.6. The full list was thinned out, with the highest values kept by preference.

Assays:
RAW-Dual [1] = test: NF-kB SEAP reporter activity, fold change vs agonist alone; cytotoxicity flag (confluency mask): not cytotoxic; higher = enhanced NF-kB activity
Summary of the method: (§1)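 RAW-Dual macrophages (50,000 cells/well in DMEM, 384-well plates) received 50 nL of library stock by pin tool, then a PRR agonist 1 h later, and were kept at 37 °C, 5% CO2. After 20 hours, supernatant was read for IRF by QuantiLuc luminescence and for NF-κB by QuantiBlue absorbance at 620 nm. Reporter activity is fold change over agonist-alone wells. Cytotoxic wells had IncuCyte confluency below 70% of agonist controls in both mask sets.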

RAW-Dual [2] = test: NF-kB SEAP reporter activity, fold change vs agonist alone; higher = enhanced NF-kB activity
Summary of the method: as §1

RAW-Dual [3] = test: NF-kB SEAP reporter activity, fold change vs agonist alone; cytotoxicity flag (confluency mask): cytotoxic (confluency <70% of control); higher = enhanced NF-kB activity
Summary of the method: as §1

[4] = agonist: ODN 1826 (TLR9) 0.5 ug/mL
[5] = agonist: Pam2CSK4 (TLR2/6) 0.1 ug/mL
[6] = agonist: Pam3CSK4 (TLR2/1) 0.1 ug/mL
[7] = library stock concentration (final ~1000-fold dilution): 2 mM, cytotoxicity flag (confluency mask): not cytotoxic, agonist: Imiquimod (TLR7) […]
[8] = library stock concentration (final ~1000-fold dilution): 2 mM, cytotoxicity flag (confluency mask): not cytotoxic, agonist: MPLA (TLR4) […]
[9] = library stock concentration (final ~1000-fold dilution): 10 mM, cytotoxicity flag (confluency mask): not cytotoxic, agonist: Imiquimod (TLR7) […]
[10] = library stock concentration (final ~1000-fold dilution): 10 mM, cytotoxicity flag (confluency mask): not cytotoxic, agonist: MPLA (TLR4) […]
[11] = library stock concentration (final ~1000-fold dilution): 10 mM, cytotoxicity flag (confluency mask): cytotoxic (confluency <70% of control), agonist: Imiquimod (TLR7) […]
[12] = library stock concentration (final ~1000-fold dilution): 10 mM, cytotoxicity flag (confluency mask): cytotoxic (confluency <70% of control), agonist: MPLA (TLR4) […]

Structure (SMILES): C=C(C)C1CCC2(C(=O)OC3OC(COC4OC(CO)C(OC5OC(C)C(O)C(O)C5O)C(O)C4O)C(O)C(O)C3O)CCC3(C)C(CCC4C5(C)CCC(OC6OCC(O)C(O)C6OC6OC(C)C(O)C(O)C6O)C(C)(CO)C5CCC43C)C12 (configuration not stated) (library stock concentration (final ~1000-fold dilution): 2 mM)
- NF-kB SEAP reporter activity (RAW-Dual [1]; agonist: LPS (TLR4) 0.1 ug/mL): 1
- NF-kB SEAP reporter activity (RAW-Dual [1]; [4]): 1.09
- NF-kB SEAP reporter activity (RAW-Dual [1]; [5]): 1.17
- NF-kB SEAP reporter activity (RAW-Dual [1]; [6]): 1.16

Structure (SMILES): C=C(C)C1CCC2(C(=O)OC3OC(COC4OC(CO)C(OC5OC(C)C(O)C(O)C5O)C(O)C4O)C(O)C(O)C3O)CCC3(C)C(CCC4C5(C)CCC(OC6OCC(O)C(O)C6OC6OC(C)C(O)C(O)C6O)C(C)(CO)C5CCC43C)C12 (configuration not stated)
- NF-kB SEAP reporter activity (RAW-Dual [2]; [7]): 0.946
- NF-kB SEAP reporter activity (RAW-Dual [2]; [8]): 1.07

Structure (SMILES): Cn1cc(-c2cnn3c(N)c(Br)c(C4CCCNC4)nc23)cn1 (configuration not stated)
- NF-kB SEAP reporter activity (RAW-Dual [2]; [7]): 1.09
- NF-kB SEAP reporter activity (RAW-Dual [2]; [8]): 1.35

Structure (SMILES): Cn1cc(-c2cnn3c(N)c(Br)c(C4CCCNC4)nc23)cn1 (configuration not stated) (library stock concentration (final ~1000-fold dilution): 2 mM)
- NF-kB SEAP reporter activity (RAW-Dual [1]; agonist: LPS (TLR4) 0.1 ug/mL): 1.31
- NF-kB SEAP reporter activity (RAW-Dual [1]; [4]): 1.04
- NF-kB SEAP reporter activity (RAW-Dual [1]; [5]): 1.04
- NF-kB SEAP reporter activity (RAW-Dual [1]; [6]): 1.19

Structure (SMILES): Nc1ccn(C2CCC(CO)O2)c(=O)n1 (configuration not stated)
- NF-kB SEAP reporter activity (RAW-Dual [2]; [9]): 0.994
- NF-kB SEAP reporter activity (RAW-Dual [2]; [10]): 0.981

Structure (SMILES): Nc1ccn(C2CCC(CO)O2)c(=O)n1 (configuration not stated) (library stock concentration (final ~1000-fold dilution): 10 mM)
- NF-kB SEAP reporter activity (RAW-Dual [1]; agonist: LPS (TLR4) 0.1 ug/mL): 0.913
- NF-kB SEAP reporter activity (RAW-Dual [1]; [4]): 1
- NF-kB SEAP reporter activity (RAW-Dual [1]; [5]): 0.95
- NF-kB SEAP reporter activity (RAW-Dual [1]; [6]): 1.15

Structure (SMILES): Nc1cc(F)ccc1NC(=O)/C=C/c1cnn(C/C=C/c2ccccc2)c1 (library stock concentration (final ~1000-fold dilution): 10 mM)
- NF-kB SEAP reporter activity (RAW-Dual [1]; agonist: LPS (TLR4) 0.1 ug/mL): 0.995
- NF-kB SEAP reporter activity (RAW-Dual [1]; [4]): 1.12
- NF-kB SEAP reporter activity (RAW-Dual [1]; [5]): 0.405
- NF-kB SEAP reporter activity (RAW-Dual [1]; [6]): 0.419

Structure (SMILES): Cn1cc(-c2ccc(S(=O)(=O)n3ccc(/C=C/C(=O)Nc4ccccc4N)c3)cc2)cn1 (library stock concentration (final ~1000-fold dilution): 10 mM)
- NF-kB SEAP reporter activity (RAW-Dual [3]; agonist: LPS (TLR4) 0.1 ug/mL): 4.11
- NF-kB SEAP reporter activity (RAW-Dual [3]; [4]): 3.13
- NF-kB SEAP reporter activity (RAW-Dual [3]; [5]): 1.14
- NF-kB SEAP reporter activity (RAW-Dual [3]; [6]): 2.27

Structure (SMILES): Nc1cc(F)ccc1NC(=O)/C=C/c1cnn(C/C=C/c2ccccc2)c1
- NF-kB SEAP reporter activity (RAW-Dual [2]; [9]): 1.14
- NF-kB SEAP reporter activity (RAW-Dual [2]; [10]): 1.2

Structure (SMILES): Cn1cc(-c2ccc(S(=O)(=O)n3ccc(/C=C/C(=O)Nc4ccccc4N)c3)cc2)cn1
- NF-kB SEAP reporter activity (RAW-Dual [2]; [11]): 1.68
- NF-kB SEAP reporter activity (RAW-Dual [2]; [12]): 2.37

Structure (SMILES): COc1cc(C(=O)O)ccc1O
- NF-kB SEAP reporter activity (RAW-Dual [2]; [9]): 0.937
- NF-kB SEAP reporter activity (RAW-Dual [2]; [10]): 1.02

Structure (SMILES): COc1cc(C(=O)O)ccc1O (library stock concentration (final ~1000-fold dilution): 10 mM)
- NF-kB SEAP reporter activity (RAW-Dual [1]; agonist: LPS (TLR4) 0.1 ug/mL): 1.06
- NF-kB SEAP reporter activity (RAW-Dual [1]; [4]): 1.12
- NF-kB SEAP reporter activity (RAW-Dual [1]; [5]): 1.14
- NF-kB SEAP reporter activity (RAW-Dual [1]; [6]): 1.16

Structure (SMILES): COCCOc1nc(N)c2[nH]c(=O)n(Cc3ccc(C(=O)O)cc3)c2n1
- NF-kB SEAP reporter activity (RAW-Dual [2]; [9]): 1.8
- NF-kB SEAP reporter activity (RAW-Dual [2]; [10]): 2.54

Structure (SMILES): COCCOc1nc(N)c2[nH]c(=O)n(Cc3ccc(C(=O)O)cc3)c2n1 (library stock concentration (final ~1000-fold dilution): 10 mM)
- NF-kB SEAP reporter activity (RAW-Dual [1]; agonist: LPS (TLR4) 0.1 ug/mL): 7.55
- NF-kB SEAP reporter activity (RAW-Dual [1]; [4]): 2.13
- NF-kB SEAP reporter activity (RAW-Dual [1]; [5]): 1.46
- NF-kB SEAP reporter activity (RAW-Dual [1]; [6]): 2.77

Structure (SMILES): CCCCOc1nc(N)c2c(n1)N(Cc1cccc(CN3CCCC3)c1)CC(=O)N2
- NF-kB SEAP reporter activity (RAW-Dual [2]; library stock concentration (final ~1000-fold dilution): 1 mM, cytotoxicity flag (confluency mask): not cytotoxic, agonist: Imiquimod (TLR7) […]): 1.26
- NF-kB SEAP reporter activity (RAW-Dual [2]; library stock concentration (final ~1000-fold dilution): 1 mM, cytotoxicity flag (confluency mask): not cytotoxic, agonist: MPLA (TLR4) […]): 1.91

Structure (SMILES): CCCCOc1nc(N)c2c(n1)N(Cc1cccc(CN3CCCC3)c1)CC(=O)N2 (library stock concentration (final ~1000-fold dilution): 1 mM)
- NF-kB SEAP reporter activity (RAW-Dual [1]; agonist: LPS (TLR4) 0.1 ug/mL): 2.53
- NF-kB SEAP reporter activity (RAW-Dual [1]; [4]): 1.13
- NF-kB SEAP reporter activity (RAW-Dual [1]; [5]): 1.17
- NF-kB SEAP reporter activity (RAW-Dual [1]; [6]): 1.25

Structure (SMILES): Cc1cn(C2CC(O)C(CO)O2)c(=O)[nH]c1=O (configuration not stated) (library stock concentration (final ~1000-fold dilution): 10 mM)
- NF-kB SEAP reporter activity (RAW-Dual [1]; agonist: LPS (TLR4) 0.1 ug/mL): 1.16
- NF-kB SEAP reporter activity (RAW-Dual [1]; [4]): 1.03
- NF-kB SEAP reporter activity (RAW-Dual [1]; [5]): 1.12
- NF-kB SEAP reporter activity (RAW-Dual [1]; [6]): 1.11

Structure (SMILES): Cc1cn(C2CC(O)C(CO)O2)c(=O)[nH]c1=O (configuration not stated)
- NF-kB SEAP reporter activity (RAW-Dual [2]; [9]): 0.952
- NF-kB SEAP reporter activity (RAW-Dual [2]; [10]): 1.03

Structure (SMILES): CC1(COc2ccc3c(c2)ncn3-c2ccc3cccc(N4CCC(N)CC4)c3n2)COC1 (library stock concentration (final ~1000-fold dilution): 10 mM)
- NF-kB SEAP reporter activity (RAW-Dual [3]; agonist: LPS (TLR4) 0.1 ug/mL): 0.769
- NF-kB SEAP reporter activity (RAW-Dual [3]; [4]): 1.59
- NF-kB SEAP reporter activity (RAW-Dual [3]; [5]): 1.81
- NF-kB SEAP reporter activity (RAW-Dual [3]; [6]): 1.6

Structure (SMILES): CC1(COc2ccc3c(c2)ncn3-c2ccc3cccc(N4CCC(N)CC4)c3n2)COC1
- NF-kB SEAP reporter activity (RAW-Dual [2]; [11]): 2.9
- NF-kB SEAP reporter activity (RAW-Dual [2]; [12]): 1.43

Structure (SMILES): COCCOc1ccc2c(c1)ncn2-c1ccc2cccc(N3CCC(N)CC3)c2n1
- NF-kB SEAP reporter activity (RAW-Dual [2]; [11]): 2.77
- NF-kB SEAP reporter activity (RAW-Dual [2]; [12]): 0.871

Structure (SMILES): COCCOc1ccc2c(c1)ncn2-c1ccc2cccc(N3CCC(N)CC3)c2n1 (library stock concentration (final ~1000-fold dilution): 10 mM)
- NF-kB SEAP reporter activity (RAW-Dual [3]; agonist: LPS (TLR4) 0.1 ug/mL): 0.593
- NF-kB SEAP reporter activity (RAW-Dual [3]; [4]): 0.758
- NF-kB SEAP reporter activity (RAW-Dual [3]; [5]): 0.862
- NF-kB SEAP reporter activity (RAW-Dual [3]; [6]): 1.32

Structure (SMILES): OCc1ccccc1OC1OC(CO)C(O)C(O)C1O (configuration not stated) (library stock concentration (final ~1000-fold dilution): 10 mM)
- NF-kB SEAP reporter activity (RAW-Dual [1]; agonist: LPS (TLR4) 0.1 ug/mL): 0.986
- NF-kB SEAP reporter activity (RAW-Dual [1]; [4]): 1.08
- NF-kB SEAP reporter activity (RAW-Dual [1]; [5]): 1.11
- NF-kB SEAP reporter activity (RAW-Dual [1]; [6]): 1.19

Structure (SMILES): OCc1ccccc1OC1OC(CO)C(O)C(O)C1O (configuration not stated)
- NF-kB SEAP reporter activity (RAW-Dual [2]; [9]): 0.917
- NF-kB SEAP reporter activity (RAW-Dual [2]; [10]): 1.04

Structure (SMILES): COc1cccc(-c2c(C)n(Cc3c(F)cccc3C(F)(F)F)c(=O)n(CC(NCCCC(=O)O)c3ccccc3)c2=O)c1F (configuration not stated) (library stock concentration (final ~1000-fold dilution): 10 mM)
- NF-kB SEAP reporter activity (RAW-Dual [1]; agonist: LPS (TLR4) 0.1 ug/mL): 1.32
- NF-kB SEAP reporter activity (RAW-Dual [1]; [4]): 1.06
- NF-kB SEAP reporter activity (RAW-Dual [1]; [5]): 0.866
- NF-kB SEAP reporter activity (RAW-Dual [1]; [6]): 0.768

Structure (SMILES): COc1cccc(-c2c(C)n(Cc3c(F)cccc3C(F)(F)F)c(=O)n(CC(NCCCC(=O)O)c3ccccc3)c2=O)c1F (configuration not stated)
- NF-kB SEAP reporter activity (RAW-Dual [2]; [10]): 1.03
